# Shown are actives, neighbours in structure and some others; about 7.4% of the full set was active somewhere.
# SMN2 splice up – qHTS Assay for Enhancers of SMN2 Splice Variant Expression; 210,000 compounds, 2.8% hits; AID 1458, 2008; Potency, µM (highest dose often 46.1 µM), for the others: at the highest dose activity change, positive = activation, most hits filed as activators; HEK293 SMN2-luciferase splicing reporter, luminescence, 30-36 h; note: % of control where 0% means no effect; nearly all actives have a fitted effect of over 55% in size
#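 HEK293 cells carry an SMN2 minigene-luciferase reporter in which exon 7 inclusion puts luciferase in frame. Cells were seeded at 2000 cells/well, attached for 10-12 hours, then exposed to compounds for 30-36 hours at 37C before ONE-Glo luminescence.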
# ELG1 genotox – qHTS screen for small molecules that induce genotoxicity in human embryonic kidney (HEK293T) cells expressing luciferase-tagged ELG1. HEK293T ELG1-luciferase reporter, luminescence, 16 h. Potency, µM (doses to about 46 µM), inactives show top-dose activity change, positive = activation, hits mostly activators. 330,000 compounds, 1.3% hits; note: % of control where 0% means no effect; nearly all actives have a fitted effect of over 60% in size
#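 Cells (2,000/well) expressing the ELG1-luciferase fusion are dosed by pin tool and kept 16 hr at 37 °C, 5% CO2. Signal comes from ONE-Glo luciferase reagent after 30 min at room temperature.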
# Rab9 prom act – qHTS Assay for Rab9 Promoter Activators | Huh7 Rab9 promoter-luciferase reporter, luminescence, 24 h | Potency, µM (series often up to 9.22 µM), without a hit: at the highest dose activation, negative = inhibition, actives largely listed as activators | 320,000 compounds, 2.8% hits; note: % of control where 0% means no effect; nearly all actives have a fitted effect of over 60% in size
#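 Huh7 reporter line, Rab9 promoter upstream of luciferase. Compound exposure 24 h at 37 °C in reduced-serum medium with 10% FBS. Read-out: luminescence.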
# FLuc modulator – qHTS profiling assay for firefly luciferase inhibitor/activator using purifed enzyme and Km concentrations of substrates (counterscreen for miR-21 project) | purified FLuc, Km substrates, luminescence inhibition | Potency, µM (titrated, usually from 57.5 µM), inactives show top-dose activity change, negative = inhibition, actives largely listed as inhibitors | 360,000 compounds, 6.9% hits;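 note: plate controls were vehicle for no effect and reference inhibitor for full effect; nearly all actives have a fitted effect of over 55% in size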
# Target sequence (P08659 whole entry, looked up): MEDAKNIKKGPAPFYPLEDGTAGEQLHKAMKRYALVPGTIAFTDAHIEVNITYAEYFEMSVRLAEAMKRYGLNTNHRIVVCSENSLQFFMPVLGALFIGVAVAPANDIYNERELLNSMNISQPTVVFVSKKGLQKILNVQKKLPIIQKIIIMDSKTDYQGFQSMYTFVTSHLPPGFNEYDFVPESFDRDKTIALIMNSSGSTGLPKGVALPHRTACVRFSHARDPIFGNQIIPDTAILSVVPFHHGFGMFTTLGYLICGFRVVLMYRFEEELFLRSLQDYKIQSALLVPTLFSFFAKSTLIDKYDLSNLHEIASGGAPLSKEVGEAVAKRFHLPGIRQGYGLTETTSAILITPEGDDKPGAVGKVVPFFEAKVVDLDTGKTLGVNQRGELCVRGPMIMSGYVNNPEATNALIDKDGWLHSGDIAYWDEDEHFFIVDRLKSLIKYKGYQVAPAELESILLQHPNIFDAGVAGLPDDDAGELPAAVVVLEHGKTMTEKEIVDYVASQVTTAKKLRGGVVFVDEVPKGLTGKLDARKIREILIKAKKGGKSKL
#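 Purified P. pyralis luciferase, 10 nM final, with Km-level 10 uM D-luciferin and 10 uM ATP in 50 mM Tris acetate pH 7.5, 10 mM Mg acetate, 0.01% Tween-20, 0.05% BSA; 6-point qHTS titration about 60 µM downward; luminescence read.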
# NPC1 prom act – qHTS Assay for NPC1 Promoter Activators; Huh7 NPC1 promoter luciferase reporter, 24 h; Potency, µM (doses to about 9.22 µM), without a hit: at the highest dose activation, actives largely listed as activators; 320,000 compounds, 2.4% hits; AID 485313, 2010; note: % of control where 0% means no effect; nearly all actives have a fitted effect of over 60% in size
#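 Luciferase expression driven by the NPC1 promoter was measured in stably transfected Huh7 cells after a 24 h compound incubation, using a luciferase reagent and a luminescence read.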
# p53 reactivation – qHTS assay for re-activators of p53 using a Luc reporter | H1299 p53-A138V BP100-luciferase reporter, luminescence, 24 h | 320,000 compounds, 0.063% hits | AID 504706, 2011 | Potency, µM (top dose mostly 92.2 µM), for the others: top-dose activity change, positive = activation, hits mostly activators; note: % of control where 0% means no effect; nearly all actives have a fitted effect of over 45% in size
#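 H1299 (p53-null), stable ts p53-A138V + BP100-Luc; 1000 cells/well, Opti-MEM/10% FBS; cpd 4 pt, 1:5; 24 h, 37 deg C, 5% CO2; detection reagent 10 min RT; luminescence.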
# * hit, by the source's call; ? = inconclusive; nt = not tested or not shown. Calls come from the whole dose curve; as a rule, active = well fitted curve in the direction sought with a large enough effect; inconclusive = small, poorly fitted or top-dose-only effect, or another doubt; inactive = no such curve, though single readings can be large; an effect the other way counts as inactive or inconclusive. Potency is the fitted concentration of half-maximal effect.
SMILES,SMN2 splice up,ELG1 genotox,Rab9 prom act,FLuc modulator,NPC1 prom act,p53 reactivation
Cc1ccc(N2C(=O)c3n[nH]c(C)c3C2c2ccc(Cl)cc2)cc1 (centres undefined),?,nt,nt,9.53µM*,nt,nt
CCCn1ncc2c(Nc3ccc(C)c(C)c3)ncnc21,nt,?,?,23.9µM*,3.55µM*,18.7%
O=C(O)COc1ccccc1/C=N/NC(=O)c1ccc2c(c1)OCCO2,nt,3.1%,-0.4%,1.51µM*,0.3%,7.9%
N#C/C(=C\c1ccc(N2CCOCC2)o1)C(=O)NC1CCCCC1,nt,10.0%,26.7%,16.9µM*,19.3%,9.0%
CCOc1ccc(-c2nnc(SCc3nnc(-c4ccccc4)o3)n2-c2ccccc2F)cc1,-19.6%,3.2%,11.8%,26.9µM*,10.9%,?
COc1ccc(/C=N/NC(=S)Nc2cccc(C(=O)O)c2)cc1OC,2.0%,2.8%,-0.7%,5.36µM*,1.1%,16.6%
CSc1ccccc1OCc1cc(C(=O)N(C)Cc2ccc3nsnc3c2)no1,nt,3.26µM*,0.708µM*,?,0.631µM*,-13.8%
COc1ccc(C(=O)C[n+]2ccc3ccccc3c2C)cc1,nt,1.2%,1µM*,-16.9%,?,1.8%
Cc1cc(C)cc(N=c2c([N+](=O)[O-])nn(-c3ccc(Cl)cc3)n2O)c1,-26.8%,-16.0%,-0.3%,1.8%,21.8%,1.6%
CCC(=O)Nc1ccc(NC(=O)c2ccccc2)nc1,3.98µM*,?,0.447µM*,6.01µM*,1.26µM*,-5.5%
COc1cc(OC)c(N(C)C(=O)c2cc3c(s2)-c2ccccc2OC3)cc1Cl,5.1%,nt,nt,6.3%,nt,nt
COc1ccc(/C=C/C(=O)c2ccncc2)c2ccccc12,-56.7%,-3.6%,-5.3%,?,1.5%,1.7%
CCCN(CC(=O)Nc1ccccc1C)C(=O)C1CC(=O)N(c2cccc(C)c2C)C1 (centres undefined),nt,3.0%,-4.8%,-2.4%,-1.1%,-8.0%
Cc1ccc(C(C(=O)NC2CCCCC2)N(Cc2cccnc2)C(=O)C2COc3ccccc3O2)o1 (centres undefined),17.5%,-5.8%,1.26µM*,9.0%,?,0.4%
N#Cc1ccccc1NC(=O)CN1C(=O)NC(Cc2c[nH]c3ccccc23)C1=O (centres undefined),nt,0.8%,0.4%,9.53µM*,0.5%,11.8%
S=C(Nc1ccc2c(c1)OCO2)N1CCN(Cc2ccco2)CC1,nt,14.8%,?,1.35µM*,?,0.1%
CC(C)CN(C(=O)C1COc2ccccc2O1)c1c(N)n(CC(C)C)c(=O)[nH]c1=O (centres undefined),nt,-1.8%,1.7%,-1.1%,-3.9%,8.2%
Cc1ccccc1OCCCCn1c(-c2ccc(Cl)cc2)nc2ccccc2c1=O,-11.5%,nt,nt,-0.7%,nt,nt
COc1ccc(C(CC(=O)c2ccccc2)S(=O)(=O)c2ccc(C)cc2)cc1 (centres undefined),?,?,3.98µM*,0.757µM*,2.24µM*,19.6%
CC1(c2ccc3noc(-c4ccc(F)cc4)c3c2)OCCO1,-72.4%,-0.7%,-1.5%,?,0.6%,4.1%
N/C(=N\OC(=O)COc1ccc(Cl)cc1Br)c1ccncc1,11.2µM*,8.2µM*,3.55µM*,10.7µM*,3.55µM*,6.9%
COc1ccccc1NC(=O)O/N=C(\N)c1ccccc1,nt,-2.0%,-0.2%,?,-1.3%,1.9%
O=C(NNc1cccc(Cl)c1)c1cccnc1Oc1ccccc1,nt,5.3%,-1.0%,4.8%,-0.3%,-3.6%
COc1ccc(C(=O)N/N=C\c2coc3ccc(Cl)cc3c2=O)cc1,nt,-20.0%,7.5%,-2.1%,-2.1%,-0.4%
COc1cccc2sc(NNC(=O)COc3ccccc3)nc12,5.0%,-2.1%,-0.6%,-0.9%,3.7%,0.0%
SMILES,SMN2 splice up,ELG1 genotox,Rab9 prom act,FLuc modulator,NPC1 prom act,p53 reactivation
O=C(O)c1ccc(NC(=O)c2cn(-c3ccccc3)nc2-c2cccc(Cl)c2)cc1,nt,-0.5%,-1.2%,3.79µM*,-5.9%,6.8%
CCc1ccc(S(=O)(=O)Nc2cc(-c3cn4ccccc4n3)ccc2C)cc1,8.7%,nt,nt,?,nt,nt
Cc1c(C(=O)N2CCCC2)oc2ccc(Br)cc12,nt,24.9%,2.9%,?,5.4%,5.0%
Cc1n[nH]c(C)c1CCCCOc1ccccc1[N+](=O)[O-],nt,-0.8%,-6.2%,-15.7%,-0.4%,nt
CC(C)c1cc2cc3ccc(=O)oc3cc2o1,nt,?,?,12µM*,?,15.5%
CCOC(=O)N1CCC(N2Cc3cccc(C(=O)Nc4cccc(F)c4)c3C2=O)CC1,-22.7%,-12.6%,-0.3%,-8.2%,-11.1%,-1.2%
COc1ccc(CNS(=O)(=O)c2cc(C(=O)Nc3cc(Cl)cc(Cl)c3)ccc2F)cc1,nt,nt,nt,4.2%,nt,nt
CCC(=O)N/N=c1/sc2ccccc2n1C,7.3%,-1.0%,-3.6%,1.8%,-0.9%,-1.7%
CCOc1ccc(-c2cccc(NC(=O)COc3ccccc3)c2)nn1,nt,-0.9%,3.1%,15.1µM*,-1.2%,10.3%
O=C(c1ccc2nc(N3CCCCC3)sc2c1)N1CCN(Cc2ccc3c(c2)OCO3)CC1,-63.5%,23.1µM*,-2.4%,-13.1%,11.2%,1.6%
O=C(COc1ccc(Cl)cc1)Nc1nc(-c2cccs2)cs1,12.5%,2.9%,1.2%,?,-2.1%,5.1%
CCOC(=O)CC[C@H](NC(=O)Cn1cnc2c(SC)nc(N)nc21)C(=O)OCC,nt,5.4%,nt,nt,nt,22.1%
COc1cc(NS(=O)(=O)c2ccc3c(c2)CC(C)N3C(=O)C2CCC2)cc(OC)c1OC (centres undefined),nt,nt,nt,-15.8%,nt,nt
Cc1ccc(C(=O)Nc2nnc(CC(=O)N/N=C/c3ccc(O)c(O)c3)s2)cc1,nt,5.9%,-4.6%,4.78µM*,19.9%,11.8%
CCc1ccccc1Nc1ncnc2c1cnn2-c1ccc(Cl)cc1,nt,nt,nt,12µM*,nt,nt
N#CC1(NC(=O)COC(=O)/C=C/c2ccc3ccccc3n2)CCCCC1,nt,17.2%,-2.8%,-16.3%,-1.4%,-5.0%
O=C1NC(=O)/C(=C\c2ccc(Cl)nc2)S1,nt,?,?,15.1µM*,?,24.9%
COc1ccc2cc(OCC(=O)NNC(=O)Nc3ccc(F)cc3)ccc2c1,nt,-6.0%,6.0%,-10.2%,7.0%,-3.6%
O=C(NNC(=O)c1cc(Br)ccc1O)c1csc(N2CCOCC2)n1,nt,-5.9%,-16.6%,nt,-2.4%,?
NC(=O)c1ccccc1N/C=C/C(=O)c1cccs1,7.08µM*,2.06µM*,0.891µM*,2.69µM*,1.78µM*,?
Cc1ccc(OCC(=O)Nc2cc(-c3cccc(C)c3)nn2-c2ccccc2)cc1,nt,nt,nt,-0.5%,nt,nt
N#Cc1ccsc1NC(=O)C1CCCN1S(=O)(=O)c1cccs1 (centres undefined),nt,-2.1%,-3.5%,2.6%,-2.1%,-2.7%
COc1ccc(S(=O)(=O)N2CCN(C(=O)c3sccc3-c3ccccc3)CC2)cc1,nt,18.4%,-2.3%,0.9%,-1.1%,-3.6%
